Reference: the supplement of paper PMC7366291
Structures can show the parent of a compound that is named as a salt. ± gives the standard deviation or the standard deviation of the averaged measurements.

Key:
Details in all cases: 25 µM; exposure: 24-48 hpf
[1] = system: Danio rerio Tg(wt1b:EGFP) embryo, pronephros; assay: glomerular separation, fold change vs DMSO control; higher = glomeruli further apart (abnormal)
Method in brief: (§1)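 Each feature value is a fold change relative to the mean of same-day DMSO-treated embryos. Embryos of the Tg(wt1b:EGFP) zebrafish line, dechorionated, received 25 μM compound in 0.5% DMSO from 24 to 48 hpf at 28.5°C, in HEPES-buffered E3 with 0.003% PTU. Distances and angles were computed by a Fiji macro from 16 manually set reference points on maximum projections of dorsal pronephros images, and values beyond 2 SD of the feature mean were removed.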

[2] = system: Danio rerio Tg(wt1b:EGFP) embryo, pronephros; assay: glomerular width (mean of left and right), fold change vs DMSO control; higher = wider glomerulus
Method in brief: as §1

[3] = system: Danio rerio Tg(wt1b:EGFP) embryo, pronephros; assay: fraction of imaged embryos annotated as normal kidney; higher = less nephrotoxic; extreme values may be limits of the assay
Method in brief: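 Dechorionated Tg(wt1b:EGFP) zebrafish embryos were incubated with 25 μM compound in 0.5% DMSO, 5 mM HEPES-buffered E3 and 0.003% PTU from 24 to 48 hpf at 28.5°C. Pronephroi were then imaged by widefield fluorescence, and the fraction of embryos per treatment assigned by hand to the normal-kidney category is given.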

[4] = system: Danio rerio Tg(wt1b:EGFP) embryo, pronephros; assay: pronephric angle neck segment to proximal convoluted tubule (mean of left and right), fold change vs DMSO control; higher = larger pronephric angle
Method in brief: as §1

## NC(=O)CN1CCCC1=O [Piracetam]
[1]
  glomerular separation: 0.815 ± 0.17
[2]
  glomerular width: 1.08 ± 0.032
[3]
  fraction of imaged embryos annotated as normal kidney: 0.917
[4]
  pronephric angle neck segment: 0.914 ± 0.051

## CNC(C)(C)Cc1ccccc1 [Mephentermine hemisulfate]
[1]
  glomerular separation: 0.946 ± 0.41
[2]
  glomerular width: 1.08 ± 0.036
[3]
  fraction of imaged embryos annotated as normal kidney: 1
[4]
  pronephric angle neck segment: 0.991 ± 0.081

## C[C@]12CCC(=O)C(O)=C1CC[C@@H]1[C@@H]2CC[C@]2(C)C(=O)CC[C@@H]12 [Formestane]
[1]
  glomerular separation: 1.16 ± 0.45
[2]
  glomerular width: 0.866 ± 0.031
[3]
  fraction of imaged embryos annotated as normal kidney: 0.917
[4]
  pronephric angle neck segment: 0.9657 ± 0.0071

## CC(=O)O[C@H]1C[C@H](O[C@H]2[C@@H](O)C[C@H](O[C@H]3[C@@H](O)C[C@H](O[C@H]4CC[C@@]5(C)[C@H](CC[C@@H]6[C@@H]5C[C@@H](O)[C@]5(C)[C@@H](C7=CC(=O)OC7)CC[C@]65O)C4)O[C@@H]3C)O[C@@H]2C)O[C@H](C)[C@H]1O[C@@H]1O[C@H](CO)[C@@H](O)[C@H](O)[C@H]1O [Lanatoside C]
[1]
  glomerular separation: 1.4 ± 0.72
[2]
  glomerular width: 0.929 ± 0.065
[3]
  fraction of imaged embryos annotated as normal kidney: 0.917
[4]
  pronephric angle neck segment: 1.01 ± 0.041

## O=C1CC[C@@]2(O)[C@H]3Cc4ccc(O)c5c4[C@@]2(CCN3CC2CC2)[C@H]1O5 [Naltrexone hydrochloride dihydrate]
[1]
  glomerular separation: 0.749 ± 0.22
[2]
  glomerular width: 1.124 ± 0.0082
[3]
  fraction of imaged embryos annotated as normal kidney: 0.833
[4]
  pronephric angle neck segment: 1.03 ± 0.058

## C[C@]12COC(=O)C[C@@H]1CC[C@@H]1[C@@H]2CC[C@@]2(C)[C@H]1CC[C@]2(C)O [Oxandrolone]
[1]
  glomerular separation: 0.832 ± 0.35
[2]
  glomerular width: 1.1 ± 0.05
[3]
  fraction of imaged embryos annotated as normal kidney: 0.917
[4]
  pronephric angle neck segment: 1.01 ± 0.036

## C[N+]1([O-])[C@@H]2C[C@@H](OC(=O)[C@H](CO)c3ccccc3)C[C@H]1[C@@H]1O[C@@H]12 (stereo partly specified) [Scopolamin-N-oxide hydrobromide]
[1]
  glomerular separation: 0.883 ± 0.35
[2]
  glomerular width: 1.03 ± 0.018
[3]
  fraction of imaged embryos annotated as normal kidney: 0.909
[4]
  pronephric angle neck segment: 0.9285 ± 0.0031

## NC(=O)C[S+]([O-])C(c1ccccc1)c1ccccc1 (stereo unspecified) [Modafinil]
[1]
  glomerular separation: 1.04 ± 0.25
[2]
  glomerular width: 1.09 ± 0.073
[3]
  fraction of imaged embryos annotated as normal kidney: 0.5
[4]
  pronephric angle neck segment: 1 ± 0.041

## OC(c1ccccc1)(c1ccccc1)C1CCNCC1 [Azacyclonol]
[1]
  glomerular separation: 0.869 ± 0.25
[2]
  glomerular width: 0.9558 ± 0.0054
[3]
  fraction of imaged embryos annotated as normal kidney: 0.833
[4]
  pronephric angle neck segment: 0.994 ± 0.029

## COc1ccc(Cc2nccc3cc(OC)c(OC)cc23)cc1OC [Papaverine hydrochloride]
[1]
  glomerular separation: 0.972 ± 0.22
[2]
  glomerular width: 1.04 ± 0.065
[3]
  fraction of imaged embryos annotated as normal kidney: 0.833
[4]
  pronephric angle neck segment: 0.968 ± 0.018

## C[C@]12CC[C@@H](O)C[C@H]1CC[C@@H]1[C@@H]2CC[C@]2(C)C(=O)CC[C@@H]12 [3-alpha-Hydroxy-5-beta-androstan-17-one]
[1]
  glomerular separation: 1.13 ± 0.44
[2]
  glomerular width: 0.982 ± 0.066
[3]
  fraction of imaged embryos annotated as normal kidney: 0.75
[4]
  pronephric angle neck segment: 1 ± 0.013

## CN(C)C(=O)Oc1ccc[n+](C)c1 [Pyridostigmine iodide]
[1]
  glomerular separation: 1.26 ± 0.35
[2]
  glomerular width: 0.982 ± 0.096
[3]
  fraction of imaged embryos annotated as normal kidney: 0.917
[4]
  pronephric angle neck segment: 1.03 ± 0.013

## C1CCc2nnnn2CC1 [Pentylenetetrazole]
[1]
  glomerular separation: 0.925 ± 0.28
[2]
  glomerular width: 0.994 ± 0.07
[3]
  fraction of imaged embryos annotated as normal kidney: 0.8
[4]
  pronephric angle neck segment: 0.956 ± 0.021

## CN1[C@@H]2CC[C@H]1C[C@@H](OC(=O)C(CO)c1ccccc1)C2 (stereo partly specified) [Atropine sulfate monohydrate]
[1]
  glomerular separation: 1.25 ± 0.3
[2]
  glomerular width: 1.04 ± 0.011
[3]
  fraction of imaged embryos annotated as normal kidney: 1
[4]
  pronephric angle neck segment: 1 ± 0.063

## CCC(=O)O[C@@](Cc1ccccc1)(c1ccccc1)[C@@H](C)CN(C)C [Levopropoxyphene napsylate]
[1]
  glomerular separation: 1.29 ± 0.53
[2]
  glomerular width: 1.05 ± 0.037
[3]
  fraction of imaged embryos annotated as normal kidney: 0.909
[4]
  pronephric angle neck segment: 0.996 ± 0.044

## N[C@@H]1C[C@H]1c1ccccc1 [Tranylcypromine hydrochloride]
[1]
  glomerular separation: 1.03 ± 0.28
[2]
  glomerular width: 1.021 ± 0.0055
[3]
  fraction of imaged embryos annotated as normal kidney: 0.727
[4]
  pronephric angle neck segment: 1.01 ± 0.038

## CN1CCN(C(=O)OC2c3nccnc3C(=O)N2c2ccc(Cl)cn2)CC1 (stereo unspecified) [Zopiclone]
[1]
  glomerular separation: 1.06 ± 0.41
[2]
  glomerular width: 0.93 ± 0.014
[3]
  fraction of imaged embryos annotated as normal kidney: 1
[4]
  pronephric angle neck segment: 0.98709 ± 0.00059

## O=C(CCCN1CCC(n2c(=O)[nH]c3ccccc32)CC1)c1ccc(F)cc1 [Benperidol]
[1]
  glomerular separation: 1.04 ± 0.25
[2]
  glomerular width: 0.951 ± 0.034
[3]
  fraction of imaged embryos annotated as normal kidney: 0.917
[4]
  pronephric angle neck segment: 0.992 ± 0.033

## COc1ccc(C(CN(C)C)C2(O)CCCCC2)cc1 (stereo unspecified) [Venlafaxine]
[1]
  glomerular separation: 0.684 ± 0.13
[2]
  glomerular width: 1.023 ± 0.0059
[3]
  fraction of imaged embryos annotated as normal kidney: 0.917
[4]
  pronephric angle neck segment: 0.925 ± 0.013

## CC(C)c1c(CN(C)C(C)Cc2ccccc2)n(C)n(-c2ccccc2)c1=O (stereo unspecified) [Famprofazone]
[1]
  glomerular separation: 0.985 ± 0.39
[2]
  glomerular width: 0.985 ± 0.031
[3]
  fraction of imaged embryos annotated as normal kidney: 0.917
[4]
  pronephric angle neck segment: 1.084 ± 0.0087

## CC[N+]1(C)CCCC(OC(=O)C(O)(c2ccccc2)c2ccccc2)C1 (stereo unspecified) [Pipenzolate bromide]
[1]
  glomerular separation: 0.89 ± 0.28
[2]
  glomerular width: 1.051 ± 0.0016
[3]
  fraction of imaged embryos annotated as normal kidney: 0.909
[4]
  pronephric angle neck segment: 0.981 ± 0.037

## CC(=O)O[C@H]1CC[C@@]2(C)C(=CC[C@@H]3[C@@H]2CC[C@]2(C)C(=O)CC[C@@H]32)C1 [Dehydroisoandosterone 3-acetate]
[1]
  glomerular separation: 1.13 ± 0.35
[2]
  glomerular width: 0.896 ± 0.056
[3]
  fraction of imaged embryos annotated as normal kidney: 0.917
[4]
  pronephric angle neck segment: 1.02 ± 0.043

## C[C@]12CC[C@@H](O)C[C@@H]1CC[C@@H]1[C@@H]2CC[C@]2(C)C(=O)CC[C@@H]12 [Androsterone]
[1]
  glomerular separation: 0.907 ± 0.17
[2]
  glomerular width: 0.991 ± 0.038
[3]
  fraction of imaged embryos annotated as normal kidney: 0.75
[4]
  pronephric angle neck segment: 0.999 ± 0.015

## CNCC(O)c1ccc(O)cc1 (racemic) [(+,-)-Synephrine]
[1]
  glomerular separation: 1.01 ± 0.41
[2]
  glomerular width: 0.959 ± 0.015
[3]
  fraction of imaged embryos annotated as normal kidney: 0.833
[4]
  pronephric angle neck segment: 1.017 ± 0.0012
